The results in this text go back to ChEMBL document CHEMBL3988442, “University of Dundee, Small-Polar-MMV Screening Library” (2021).

In all, about 48,000 compounds went through this assay and about 13,000 (27%) showed an effect of 50% or more. This is one part of the list.

The assay concerns Wolbachia pipientis. Put plainly: Anti-Wolbachia Cell-Based Screen. The class given is functional. Conditions: 5 µM. More on the design: scale not given: in the data most compounds retested in dose-response had high values.
For `Cc1nc(N2CCCC2)nc2c1CN(C(=O)c1ccco1)CC2`, the “Percent Effect” value was 4.912%. In the case of `Cc1nn(-c2cc(Cl)cc(Cl)c2)c(C)c1CCC(=O)O`, the “Percent Effect” value came out at 123.3%.

Regarding `CC(C)(CNC(=O)NCCc1ccn(-c2ccccc2)n1)C(N)=O`, the “Percent Effect” value is 145.8%. Under `Cc1nc(CN2CCC3(CCCO3)CCC2=O)no1` (centres undefined) stands 31.71%; under `CN(CCN1CCOCC1)S(=O)(=O)CC1CCCC1`, -5.333%.

`C[C@@H]1CN(C(=O)c2ccc(C#N)nc2)C[C@@]1(O)C1CC1`: the “Percent Effect” value is listed as -20.15%. For the molecule `CC(c1ccccc1Cl)N(C(=O)CSCC(N)=O)C1CC1` (centres undefined), the “Percent Effect” value worked out at -12.69%. Under `N#Cc1ccsc1C(=O)N1CCCN(Cc2cscn2)CC1` stands 105.7%; under `CSc1cccc(CNC(=O)C2CC(=O)N(C3CC3)C2)c1` (centres undefined), -14.89%; under `COCc1nc(Cn2ncn3cccc3c2=O)no1`, 10.93%. For `CCc1nc(CNC2CCN(c3ccc(OC)cc3)CC2)cs1` the value was -5.711%.

`Cc1cc(CC(=O)N(C)Cc2cccc(OC(C)C)c2)n[nH]1`: the “Percent Effect” value was 0.9226%.

As to `CCOC(=O)C(C)NC(=O)N1CCN(c2nc3ccccc3n2C)CC1` (centres undefined), the “Percent Effect” value worked out at 155.3%. For `Cc1cc2n(n1)CC(CNCc1cnn(C)c1)CN2` (centres undefined), the “Percent Effect” value is recorded as -3.792%. Under `Cc1cc(C2CCCN2C(=O)NCc2c(C)cc(C)[nH]c2=O)on1` (centres undefined) stands 97.2%; under `CC(C)Oc1ccccc1CNC(=O)N1CCC(n2cncn2)CC1`, 15.2%. In the case of `CSc1nnc(CC2CCN(C(=O)CCc3cccnc3)CC2)n1C`, the “Percent Effect” value is listed as -9.622%. `CC(c1cccc(-c2nccn2CCc2ccccn2)c1)N(C)C` (centres undefined): the “Percent Effect” value was determined as 15.78%. Under `COC(=O)[C@@H](Nc1nc(C2CCCC2)nc2c1cnn2C)[C@@H](C)O` stands -8.342%; under `CCc1nnc(SC2CCN(c3ccccc3F)C2=O)n1C` (centres undefined), -9.884%; under `Cc1cnc(C)c(N2C[C@H]3OC(=O)N(C4CCCC4)[C@H]3C2)n1`, 94.65%.

As for `CCC[C@@H]1CN(Cc2cnc(-c3cccs3)nc2)C[C@H]1C(=O)O`, the “Percent Effect” value is -4.575%. For `COc1ccc(C)cc1NC(=O)Nc1cnc(N2CCOCC2)nc1`, the “Percent Effect” value came to 156.3%. With `CCC(O)Cn1nc(CCSC)nc1-c1ccc2c(c1)OCCO2` (centres undefined), the “Percent Effect” value was -7.02%. With `CC(CO)NCc1csc2c1CCCC2` (centres undefined), the “Percent Effect” value is 1.325%. Under `CCc1c(C)nc2cc(C3CCN(Cc4cccc(F)c4)C3)nn2c1O` (centres undefined) stands 98.22%; under `O=C(C1CC(=O)N(c2ccccc2Br)C1)N1CCN(CC(F)(F)F)CC1` (centres undefined), 5.588%. As to `Cc1ccccc1C1(CNC(=O)N2CCC(CC(N)=O)CC2)CC1`, the “Percent Effect” value was -8.106%.

Take `CC[C@H](C)Nc1ncc(-c2ccn(C3CCN(C(C)=O)CC3)n2)cn1`: the “Percent Effect” value worked out at 95.97%. For `COCCn1ccc2ccc(C(=O)N3CCN(C(C)=O)CC3)cc21`, the “Percent Effect” value is given as 108.9%. For `CC(=O)N1CCCC1c1nnc2n1CCCCC2` (centres undefined) the value was 5.226%. As for `COCc1cccc(NC(C)C(=O)N(C)Cc2ccccc2)c1` (centres undefined), the “Percent Effect” value is on record as -9.622%. On to `CN(Cc1nnc(C2CC2)n1C)C1CCN(Cc2ccccc2)C1` (centres undefined), for which the “Percent Effect” value is -8.297%.

As for `CS(=O)(=O)N1CCC2(CC1)c1ccccc1[C@@H](N1CCSCC1)[C@@H]2O`, the “Percent Effect” value stood at -3.022%. Under `Cc1nc(-c2cccc(N3CCC(NC4CCSC4)CC3)c2)cs1` (centres undefined) stands -11.84%. Under `O=C(CCO)N1CCC2(CCc3ccc(-c4ccoc4)cc32)CC1` stands -1.453%; under `Cc1ccccc1C1(CNC(=O)c2ccc(S(C)(=O)=O)cc2)CC1`, 72.54%; under `O=C(Nc1cnc(C2CC2)nc1)N1CCC(CN2CCCC2)C1` (centres undefined), 2.987%. In the case of `Cc1nccn1CCC1CCCCN1C(=O)c1ccc2nonc2c1` (centres undefined), the “Percent Effect” value was found to be 1.487%. Take `CC(=O)C(Cc1ccccc1)NC(=O)CSc1nncn1C` (centres undefined): the “Percent Effect” value was determined as 8.647%. Under `CN(CC1CCCO1)c1nc(-c2cccnc2)nc2c1CCNCC2` (centres undefined) stands -5.842%; under `COCCN1C(=O)CC[C@]12CC[C@@H](NCc1ccc(OC)cc1)CC2`, -14.96%; under `Cc1cc(C(=O)N2CCOC[C@H](Oc3cnccn3)C2)c(C(F)(F)F)o1`, 1.166%. Regarding `CC1(C)CN(C(=O)CC2CCS(=O)(=O)CC2)C[C@]1(C)O`, the “Percent Effect” value is recorded as 8.618%. Take `CCN1C(=O)CC[C@@H]2[C@H]1CCN2S(=O)(=O)c1cccs1`: the “Percent Effect” value amounted to 2.968%.

As to `Cc1ccccc1-c1noc(CN2CCC(c3ccn[nH]3)CC2)n1`, the “Percent Effect” value is recorded as -44.64%. For `Cc1nc(CC(=O)N2CCc3nc(-c4cnccn4)nc(O)c3C2)cs1`, the “Percent Effect” value is on record as 88.77%.

For the molecule `Clc1ccccc1-c1cc(CNc2ncnc3c2CCNCC3)no1`, the “Percent Effect” value is on record as 100.4%.

As to `c1ccc(CCN2CCCC2c2ccnc(Nc3ncccn3)n2)cc1` (centres undefined), the “Percent Effect” value is on record as 212.6%. On to `O=C1CC(c2ncc(-c3ccc4c(c3)OCCO4)[nH]2)CN1C1CC1` (centres undefined), for which the “Percent Effect” value was -4.884%. For `CC1CN(CC(=O)NCCc2ccncc2)Cc2ccccc2O1` (centres undefined) the value was -8.36%; for `O=C(Nc1cccn(CC(F)(F)F)c1=O)c1ccncc1F`, -0.2014%; for `CN(C)C(=O)CNC(=O)Nc1cccc(Cl)c1SC(F)F`, -14%.

Take `Cc1cccc(O[C@H]2COCCN(C3CCC3)C2)n1`: the “Percent Effect” value was 0.8237%.

Regarding `CCC(NS(=O)(=O)N1CCOCC1)c1ccccc1OC` (centres undefined), the “Percent Effect” value is on record as -7.282%.

On to `COc1ccc(C2CCCN2S(=O)(=O)c2cc(F)ccc2F)cc1` (centres undefined), for which the “Percent Effect” value stood at 118.1%. For `O=C(NCc1cccnc1)N1CCC2(CC(=O)N(c3ccsc3)C2)C1.O=C(O)C(F)(F)F` (centres undefined) the value was 89.85%; for `O=C(c1cc2c(s1)CCC2)N1CCCC(c2cnccn2)C1` (centres undefined), 144.9%; for `COc1ccc(CCNC2CCCN(c3ccc(C)nn3)C2)cc1` (centres undefined), -3.788%. Regarding `COc1cccc(-c2nccc(C3CCCN3C)n2)c1` (centres undefined), the “Percent Effect” value is 102%.

For the molecule `COc1cc(N2CCC3(CCN(Cc4csc(C)n4)C3)CC2)ncn1.O=C(O)C(F)(F)F`, the “Percent Effect” value came to 133.8%. Under `O=C(Nc1cnccn1)[C@H]1C[C@H]2OCC[C@H]2N(c2ncc(F)cn2)C1` stands 2.565%; under `Cc1occc1C(=O)N1CCC2(CCCN(CC3CC3)C2=O)C1` (centres undefined), -3.086%. For `Cc1nn(-c2ccccc2)c(C)c1CNC(=O)NC1CC1` the value was 9.435%; for `NC(=O)CN(CC(=O)NCCc1c(F)cccc1F)C1CCCC1`, 11.15%; for `CC(=O)NCc1nnn2c1CN(c1ncccn1)CCC2`, 96.74%. For `CC(C)N1CCCC(C(=O)N2CCc3c(nc(CC4CC4)[nH]c3=O)C2)C1` (centres undefined) the value was 6.947%. Turning to `CCN1C[C@H]2CCN(C(=O)C3CCCO3)CC[C@H]2S1(=O)=O` (some centres undefined), the “Percent Effect” value was -2.394%. Under `CS(=O)(=O)NC1CCN(C(=O)NCCc2ccccc2F)CC1` stands 4.744%. With `Cc1noc([C@@H]2C[C@H]3OCC[C@H]3N(S(C)(=O)=O)C2)n1`, the “Percent Effect” value was found to be 0.371%.

For the molecule `CN(C)CCN1CC2(CCCN(c3ncc(Cl)cc3F)C2)CCC1=O` (centres undefined), the “Percent Effect” value is 4.533%. For `CNC(=O)[C@@H]1CN(C(=O)C2CCC2)C[C@H]1c1ccnc(N2CCCC2)n1.Cl` the value was 84.63%. For `CN(Cc1nc(N)c2ccccc2n1)CC1CCCN1c1cccnn1` (centres undefined) the value was -0.6342%; for `N#Cc1ccccc1CN1C[C@@H]2CC[C@H](C1)N(CC1CC1)C2=O`, -10.09%; for `CN(C)c1ccc(CNc2cncc(-n3cccn3)n2)cc1`, 6.951%. Regarding `CC(C)c1nc(CN(C)Cc2cnc(N3CCOCC3)nc2)no1`, the “Percent Effect” value was -9.471%. For `COCC1CCN(S(=O)(=O)N2C[C@@H](C)[C@@](C)(O)C2)CC1` the value was 1.126%; for `CN(C)C[C@H]1C[C@@H]2CN(C(=O)c3ccno3)C[C@@H]2O1.O=C(O)C(F)(F)F`, -9.995%; for `COCc1csc(NC(=O)N2CCC(Cc3cnn(C)c3)C2)n1` (centres undefined), 102.3%. Under `COCCC(=O)N1CC2(CCN(c3ccccc3)C2)C1` stands -36.12%. For `CCN(CC)C(=O)CN1CCC2(C=Cc3cc(Cl)c(C)cc3O2)CC1` the value was 113.1%; for `CNC(=O)c1cccc(CNC(=O)C2CC(=O)N(CCN(C)C)C2)c1` (centres undefined), -3.95%. Regarding `Cc1nc(C)n(CC2CCCCN2CCCO)n1` (centres undefined), the “Percent Effect” value was 0.7848%. Under `OC1(CN2CCCC2)COCCN(c2cc(C(F)(F)F)ccn2)C1` (centres undefined) stands 99.83%; under `Cl.O=C(CCc1cccc(C2CCNCC2)n1)N1CCCCC1`, 116.4%; under `CS(=O)(=O)N1CCC(Oc2ccc(C(=O)NCCC(N)=O)cc2Cl)CC1`, -24.14%. For `Cc1ccccc1C(=O)N1C[C@@H]2OCCN(c3ncccn3)[C@@H]2C1.O=C(O)C(F)(F)F` the value was 105.7%. Under `O=C(c1ccc(SC(F)F)cc1)N1CCOCC1c1ncon1` (centres undefined) stands 2.35%; under `Cc1cc(CN(Cc2ccccc2)C(C)CN2CCOCC2)no1` (centres undefined), -1.705%; under `Cn1ccnc1CCNS(=O)(=O)Cc1cccc(C#N)c1`, 3.021%. As for `N#Cc1ccc(F)c(CNC(=O)NCCC(=O)NC2CCCC2)c1`, the “Percent Effect” value is 6.795%. For `CC(C)NC(=O)[C@@]12CCO[C@@H]1CCN(Cc1ccc3c(c1)OCO3)C2.O=C(O)C(F)(F)F` the value was 90.31%; for `CC(C)n1ccnc1C1CCN(C(=O)N2CCCC2)CC1`, -25.38%; for `CN(C)C(=O)N1CCO[C@@H]2CC(COCc3cccnc3)C[C@H]21.O=C(O)C(F)(F)F` (some centres undefined), 103.1%. For `COc1nn(C)cc1C(=O)NCC(=O)NCc1ccccn1` the value was 5.267%; for `Cc1cc(C)nc(N2C[C@H]3OC(=O)N(CCc4cccc(Cl)c4)[C@H]3C2)n1`, -8.827%. Take `CC(Cn1cncn1)Nc1ccc(-c2nccn2C)nn1` (centres undefined): the “Percent Effect” value is -4.731%. Under `CC(Oc1ccc(OCc2ncc(C(C)C)o2)cc1)C(N)=O` (centres undefined) stands 3.924%; under `COc1ccc2cc(C(=O)N3CCCCC3Cn3cccn3)[nH]c2c1` (centres undefined), -2.712%.
